Source: PubChem BioAssay (Tox21)
Unmarked numbers belong to inactive results. Records with an inconclusive call do not appear. A call without a number means that no potency is given here. The source made the active and inactive calls. Unless noted, the call rests on the fitted dose curve; in most records, active means well fitted curve in the direction sought with a large enough effect in the repeat runs; inconclusive means weak or mixed curves; inactive means no such curve, though single readings can be large; an effect the other way counts as inactive or inconclusive.

Experiments:
[1] = biological target: Thyrotropin-releasing hormone receptor (Homo sapiens) (UniProt P34981); assay: qHTS assay to identify small molecule agonists of the thyrotropin-releasing hormone receptor (TRHR) signaling pathway (AID 1346891; calls by dose curve;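 further: HEK293 cells expressing TRHR with calcium dye readout; series mostly up to about 58 µM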)
Chain of Thyrotropin-releasing hormone receptor (Homo sapiens) (P34981 whole entry, looked up): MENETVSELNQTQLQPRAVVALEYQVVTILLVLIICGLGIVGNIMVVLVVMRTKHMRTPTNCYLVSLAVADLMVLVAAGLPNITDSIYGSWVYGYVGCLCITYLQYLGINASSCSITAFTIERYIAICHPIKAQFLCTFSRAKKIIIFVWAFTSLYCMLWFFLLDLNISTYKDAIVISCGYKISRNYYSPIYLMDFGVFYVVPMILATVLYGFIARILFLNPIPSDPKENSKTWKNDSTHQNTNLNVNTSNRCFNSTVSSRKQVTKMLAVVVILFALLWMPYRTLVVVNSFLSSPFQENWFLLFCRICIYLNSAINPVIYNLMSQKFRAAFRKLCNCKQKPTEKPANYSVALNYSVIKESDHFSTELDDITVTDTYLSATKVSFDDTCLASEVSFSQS
Method in brief: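 Kinetic fluorescence (3 min, 1 s intervals) reported intracellular calcium after compound transfer onto TRHR-Hek293 cells pre-loaded with dye for 2 h at 37 °C.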

[2] = Human pregnane X receptor (PXR) small molecule agonists, qHTS cell viability counter screen (AID 1346977); further: nearly all actives have a fitted effect of over 50% in size; further: potency means the concentration at half of the fitted maximal effect
Method in brief: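 HepG2 cells stably carrying the PXR-Luc reporter are cultured with 5% charcoal-stripped FBS and treated with compounds for 24hr. CellTiter-Fluor is added at 23hr and fluorescence is read after 1hr.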

[3] = Caspase-3/7 induction in HepG2 cells by small molecules, qHTS assay (AID 1346978); further: nearly all actives have a fitted effect of over 15% in size
Method in brief: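 Caspase-3/7 induction was measured by Caspase-Glo 3/7 luminescence (30 min, room temperature) after a 17 hr compound exposure of wild-type HepG2 cells seeded at 2,000 per well and pre-incubated 5 hr.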

[4] = Caspase-3/7 induction in CHO-K1 cells by small molecules, qHTS assay (AID 1346980); further: nearly all actives have a fitted effect of over 15% in size
Method in brief: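 Luminescent Caspase-Glo 3/7 read (30min, room temperature) quantified apoptosis induction. Cells were wild-type CHO-K1, treated with compound for 17hr at 37 C and 5% CO2.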

[5] = Caspase-3/7 induction in HepG2 cells by small molecules, qHTS cell viability counter screen (AID 1346981); further: series mostly up to about 92 µM; nearly all actives have a fitted effect of over 30% in size
Method in brief: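 Cell viability is measured as a cytotoxicity counter screen alongside the Caspase-Glo 3/7 readout in identical wells. Wild-type HepG2 cells are treated with test compounds for 16 hr at 37 C before CellTiter-Fluor addition and a 1-hr incubation.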

[6] = biological target: Nuclear receptor subfamily 1 group I member 2 (Homo sapiens) (UniProt O75469); assay: Human pregnane X receptor (PXR) small molecule agonists, qHTS assay (AID 1346982); further: nearly all actives have a fitted effect of over 35% in size; further: potency means the concentration at half of the fitted maximal effect
Chain of Nuclear receptor subfamily 1 group I member 2 (Homo sapiens) (O75469 whole entry, looked up): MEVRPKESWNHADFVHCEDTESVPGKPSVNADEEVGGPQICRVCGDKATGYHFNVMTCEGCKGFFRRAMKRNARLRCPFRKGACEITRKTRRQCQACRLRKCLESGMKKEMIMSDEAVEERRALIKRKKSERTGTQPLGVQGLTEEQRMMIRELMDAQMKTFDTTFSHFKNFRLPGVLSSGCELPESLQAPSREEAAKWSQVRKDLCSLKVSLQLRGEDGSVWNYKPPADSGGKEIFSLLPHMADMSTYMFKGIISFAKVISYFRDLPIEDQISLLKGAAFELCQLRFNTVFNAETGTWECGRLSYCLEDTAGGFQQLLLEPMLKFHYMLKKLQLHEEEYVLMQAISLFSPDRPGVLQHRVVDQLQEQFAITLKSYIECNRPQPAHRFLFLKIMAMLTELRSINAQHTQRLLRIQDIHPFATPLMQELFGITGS
Method in brief: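 Cells: HepG2 stably carrying PXR-Luc. Medium held 5% charcoal-stripped FBS. Compounds in DMSO added after 5 hr plating, incubated 24 hr, then luminescence quantified with ONE-Glo.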

[7] = biological target: Cytochrome P450 2C19 (Homo sapiens) (UniProt P33261); assay: Cytochrome P450 Family 2 Subfamily C Member 19 (CYP2C19) small molecule antagonists: luciferase reporter qHTS assay (AID 1671197); further: nearly all actives have a fitted effect of over 65% in size; further: potency means the concentration at half of the fitted maximal effect; on activity change, negative = inhibition: series mostly up to about 120 µM
Chain of Cytochrome P450 2C19 (Homo sapiens) (P33261 whole entry, looked up): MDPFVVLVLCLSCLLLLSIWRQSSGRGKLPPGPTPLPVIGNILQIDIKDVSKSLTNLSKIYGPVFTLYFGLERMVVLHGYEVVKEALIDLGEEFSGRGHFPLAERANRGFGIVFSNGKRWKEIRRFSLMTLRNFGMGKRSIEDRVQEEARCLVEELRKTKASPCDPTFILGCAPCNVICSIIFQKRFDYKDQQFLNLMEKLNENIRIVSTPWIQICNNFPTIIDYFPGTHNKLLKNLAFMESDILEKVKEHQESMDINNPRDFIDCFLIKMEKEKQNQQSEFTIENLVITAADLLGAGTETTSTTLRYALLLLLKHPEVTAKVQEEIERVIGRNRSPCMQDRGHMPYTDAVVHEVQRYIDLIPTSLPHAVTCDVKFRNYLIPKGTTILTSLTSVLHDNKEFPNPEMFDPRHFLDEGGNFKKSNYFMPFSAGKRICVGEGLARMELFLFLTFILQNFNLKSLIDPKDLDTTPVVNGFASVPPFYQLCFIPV
Method in brief: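 Enzyme-substrate mix with proluciferin substrate (P450-Glo CYP2C19 system) preincubated with compounds 10 min at room temperature; NADPH regeneration solution added, 37C for 1 h; detection reagent stops reaction, luminescence read after 20 min. Ketoconazole positive control.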

[8] = biological target: Cytochrome P450 2C9 (Homo sapiens) (UniProt P11712); assay: Cytochrome P450 Family 2 Subfamily C Member 9 (CYP2C9) small molecule antagonists: luciferase reporter qHTS assay (AID 1671198); further: nearly all actives have a fitted effect of over 50% in size; further: potency means the concentration at half of the fitted maximal effect; on activity change, negative = inhibition: series mostly up to about 120 µM
Chain of Cytochrome P450 2C9 (Homo sapiens) (P11712 whole entry, looked up): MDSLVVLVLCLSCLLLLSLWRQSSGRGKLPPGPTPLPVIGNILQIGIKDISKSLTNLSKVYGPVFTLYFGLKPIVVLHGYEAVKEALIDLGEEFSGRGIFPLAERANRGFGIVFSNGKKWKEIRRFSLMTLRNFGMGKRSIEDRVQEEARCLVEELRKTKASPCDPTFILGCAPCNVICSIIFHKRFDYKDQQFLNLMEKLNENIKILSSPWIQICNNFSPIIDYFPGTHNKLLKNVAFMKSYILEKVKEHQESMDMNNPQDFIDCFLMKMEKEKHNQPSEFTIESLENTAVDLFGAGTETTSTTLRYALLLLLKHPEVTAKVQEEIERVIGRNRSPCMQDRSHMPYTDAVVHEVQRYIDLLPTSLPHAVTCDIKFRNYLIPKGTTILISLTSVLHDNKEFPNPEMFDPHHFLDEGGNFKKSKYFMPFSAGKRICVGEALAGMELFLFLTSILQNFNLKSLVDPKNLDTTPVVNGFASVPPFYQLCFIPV
Method in brief: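 Enzyme-substrate mix preincubated with compound 10 min at room temperature; reaction started with NADPH regeneration solution, 1 h 37C. Luminescent luciferin product read after 20 min detection reagent.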

[9] = biological target: Cytochrome P450 1A2 (Homo sapiens) (UniProt P05177); assay: Cytochrome P450 Family 1 Subfamily A Member 2 (CYP1A2) small molecule antagonists: luciferase reporter qHTS assay (AID 1671199); further: nearly all actives have a fitted effect of over 50% in size; further: potency means the concentration at half of the fitted maximal effect; on activity change, negative = inhibition: series mostly up to about 120 µM
Chain of Cytochrome P450 1A2 (Homo sapiens) (P05177 whole entry, looked up): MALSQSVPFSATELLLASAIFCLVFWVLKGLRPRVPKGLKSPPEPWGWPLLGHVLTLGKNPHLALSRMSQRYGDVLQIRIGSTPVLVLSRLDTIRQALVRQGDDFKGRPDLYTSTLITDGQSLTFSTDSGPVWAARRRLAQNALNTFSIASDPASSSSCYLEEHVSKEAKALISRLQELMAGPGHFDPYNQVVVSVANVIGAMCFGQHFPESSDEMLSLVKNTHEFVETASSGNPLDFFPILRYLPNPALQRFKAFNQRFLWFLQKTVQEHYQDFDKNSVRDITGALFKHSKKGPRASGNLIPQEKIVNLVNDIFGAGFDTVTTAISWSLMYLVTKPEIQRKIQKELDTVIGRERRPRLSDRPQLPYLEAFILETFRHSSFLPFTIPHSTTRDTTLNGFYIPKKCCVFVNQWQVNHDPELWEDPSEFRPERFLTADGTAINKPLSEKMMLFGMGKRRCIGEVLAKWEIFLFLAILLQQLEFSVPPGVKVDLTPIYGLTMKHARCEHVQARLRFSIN
Method in brief: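 Compounds were incubated with CYP1A2 and a luminogenic proluciferin substrate for 10 min at room temperature before the reaction was started with NADPH regeneration solution. After 1 h, detection reagent was added and light output, proportional to CYP activity, was recorded.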

[10] = biological target: Voltage-gated inwardly rectifying potassium channel KCNH2 (Homo sapiens) (UniProt Q12809); assay: Human Ether-a-go-go-Related Gene (hERG) channel small molecule antagonists: fluorescence cell-based qHTS assay (AID 1671200); further: nearly all actives have a fitted effect of over 50% in size; further: potency means the concentration at half of the fitted maximal effect;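 on activity change, negative = inhibition: hERG-expressing U2OS cells given a thallium stimulus after FluxOR II dye loading; series mostly up to about 77 µM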
Chain of Voltage-gated inwardly rectifying potassium channel KCNH2 (Homo sapiens) (Q12809 whole entry, looked up): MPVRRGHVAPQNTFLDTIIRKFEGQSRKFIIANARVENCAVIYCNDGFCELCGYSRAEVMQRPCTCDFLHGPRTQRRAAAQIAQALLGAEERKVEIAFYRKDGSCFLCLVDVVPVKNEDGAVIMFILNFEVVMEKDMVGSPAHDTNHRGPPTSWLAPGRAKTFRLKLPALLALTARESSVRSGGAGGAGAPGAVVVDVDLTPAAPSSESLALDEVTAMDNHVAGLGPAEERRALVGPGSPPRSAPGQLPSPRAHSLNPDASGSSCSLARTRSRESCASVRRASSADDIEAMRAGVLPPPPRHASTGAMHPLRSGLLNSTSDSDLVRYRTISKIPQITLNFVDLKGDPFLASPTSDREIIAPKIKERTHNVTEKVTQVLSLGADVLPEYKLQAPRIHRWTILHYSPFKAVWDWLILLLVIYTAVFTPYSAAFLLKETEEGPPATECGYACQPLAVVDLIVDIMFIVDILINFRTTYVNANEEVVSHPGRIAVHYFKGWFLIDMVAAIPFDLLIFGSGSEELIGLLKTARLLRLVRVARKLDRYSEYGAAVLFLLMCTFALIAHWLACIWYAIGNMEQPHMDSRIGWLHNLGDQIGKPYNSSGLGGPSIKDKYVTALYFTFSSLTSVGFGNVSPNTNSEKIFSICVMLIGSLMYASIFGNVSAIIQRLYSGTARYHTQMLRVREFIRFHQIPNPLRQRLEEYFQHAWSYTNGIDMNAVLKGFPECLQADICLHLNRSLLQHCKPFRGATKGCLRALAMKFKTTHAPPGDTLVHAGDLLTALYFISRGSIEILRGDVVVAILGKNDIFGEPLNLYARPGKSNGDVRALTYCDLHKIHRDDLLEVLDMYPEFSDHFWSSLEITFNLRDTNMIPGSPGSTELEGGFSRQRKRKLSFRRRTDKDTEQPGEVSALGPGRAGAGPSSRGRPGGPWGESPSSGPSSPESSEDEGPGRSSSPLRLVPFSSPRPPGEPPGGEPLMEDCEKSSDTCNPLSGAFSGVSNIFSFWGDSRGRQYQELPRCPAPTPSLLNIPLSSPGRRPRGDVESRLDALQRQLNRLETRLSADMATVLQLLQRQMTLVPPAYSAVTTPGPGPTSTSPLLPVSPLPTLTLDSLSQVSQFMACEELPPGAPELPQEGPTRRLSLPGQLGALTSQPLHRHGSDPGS
Method in brief: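 First, 1000 cells per well are seeded and cultured overnight at 37 C. Next, FluxOR II dye is loaded for 1 h at room temperature, protected from light. After 10 more minutes, stimulus is added and fluorescence is read.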

[11] = biological target: Cytochrome P450 3A4 (Homo sapiens) (UniProt P08684); assay: Cytochrome P450 Family 3 Subfamily A Member 4 (CYP3A4) small molecule antagonists: luciferase reporter qHTS assay (AID 1671201)
Chain of Cytochrome P450 3A4 (Homo sapiens) (P08684 whole entry, looked up): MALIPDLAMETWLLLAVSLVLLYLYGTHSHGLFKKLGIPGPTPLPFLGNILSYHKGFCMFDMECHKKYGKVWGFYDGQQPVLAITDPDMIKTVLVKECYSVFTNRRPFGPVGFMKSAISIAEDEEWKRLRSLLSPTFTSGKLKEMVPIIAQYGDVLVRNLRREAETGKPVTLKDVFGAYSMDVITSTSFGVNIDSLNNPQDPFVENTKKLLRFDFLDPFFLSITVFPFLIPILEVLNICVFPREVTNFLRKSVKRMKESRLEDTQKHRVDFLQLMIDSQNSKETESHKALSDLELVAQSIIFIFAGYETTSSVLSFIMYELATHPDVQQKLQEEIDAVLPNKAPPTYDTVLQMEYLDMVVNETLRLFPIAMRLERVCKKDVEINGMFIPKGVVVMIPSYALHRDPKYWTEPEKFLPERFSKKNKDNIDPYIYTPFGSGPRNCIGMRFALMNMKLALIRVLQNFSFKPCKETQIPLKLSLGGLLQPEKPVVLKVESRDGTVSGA
Method in brief: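 Enzyme and proluciferin substrate are mixed with test chemicals for 10 min, then NADPH regeneration system drives turnover for 1 h at room temperature. A detection reagent halts the reaction; luminescence after 20 min gives relative activity.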

[12] = biological target: Cytochrome P450 2D6 (Homo sapiens) (UniProt P10635); assay: Cytochrome P450 Family 2 Subfamily D Member 6 (CYP2D6) small molecule antagonists: luciferase reporter qHTS assay (AID 1671196); further: nearly all actives have a fitted effect of over 50% in size; further: potency means the concentration at half of the fitted maximal effect; on activity change, negative = inhibition: series mostly up to about 120 µM
Chain of Cytochrome P450 2D6 (Homo sapiens) (P10635 whole entry, looked up): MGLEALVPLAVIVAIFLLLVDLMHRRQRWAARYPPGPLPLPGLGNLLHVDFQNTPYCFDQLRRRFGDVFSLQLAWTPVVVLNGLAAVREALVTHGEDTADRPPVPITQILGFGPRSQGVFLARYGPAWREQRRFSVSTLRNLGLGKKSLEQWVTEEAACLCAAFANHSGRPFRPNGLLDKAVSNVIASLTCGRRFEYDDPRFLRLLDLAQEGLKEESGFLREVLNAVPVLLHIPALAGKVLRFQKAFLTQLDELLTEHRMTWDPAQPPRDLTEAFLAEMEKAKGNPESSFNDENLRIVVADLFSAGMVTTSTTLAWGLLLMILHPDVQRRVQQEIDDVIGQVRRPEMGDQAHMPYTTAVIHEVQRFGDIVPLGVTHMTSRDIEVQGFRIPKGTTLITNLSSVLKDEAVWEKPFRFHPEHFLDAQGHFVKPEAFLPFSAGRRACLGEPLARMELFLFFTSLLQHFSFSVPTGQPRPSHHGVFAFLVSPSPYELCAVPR
Method in brief: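 Enzyme and proluciferin substrate were first combined with test chemical for 10 min at room temperature. Adding NADPH regeneration solution started a 1 h reaction, stopped with luciferin detection reagent and read by luminescence 20 min later.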

[13] = Caspase-3/7 induction in CHO-K1 cells by small molecules, qHTS cell viability counter screen (AID 1346979); further: nearly all actives have a fitted effect of over 35% in size
Method in brief: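 Seeding: 1,500 CHO-K1 cells/well. Rest: 5hr, 37C. Treatment: compounds in DMSO, 16hr. Read: CellTiter-Fluor, 1hr, fluorescence.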

[14] = biological target: Nuclear receptor subfamily 1 group I member 2 (Rattus norvegicus) (UniProt Q9R1A7); assay: Rat pregnane X receptor (rPXR) activation by small molecules, qHTS assay (AID 1346983); conditions: rPXR luciferase reporter cells, One-Glo luminescence, 24 h; max activation: stronger effect = higher value; further: nearly all actives have a fitted effect of over 20% in size
Chain of Nuclear receptor subfamily 1 group I member 2 (Rattus norvegicus) (Q9R1A7 whole entry, looked up): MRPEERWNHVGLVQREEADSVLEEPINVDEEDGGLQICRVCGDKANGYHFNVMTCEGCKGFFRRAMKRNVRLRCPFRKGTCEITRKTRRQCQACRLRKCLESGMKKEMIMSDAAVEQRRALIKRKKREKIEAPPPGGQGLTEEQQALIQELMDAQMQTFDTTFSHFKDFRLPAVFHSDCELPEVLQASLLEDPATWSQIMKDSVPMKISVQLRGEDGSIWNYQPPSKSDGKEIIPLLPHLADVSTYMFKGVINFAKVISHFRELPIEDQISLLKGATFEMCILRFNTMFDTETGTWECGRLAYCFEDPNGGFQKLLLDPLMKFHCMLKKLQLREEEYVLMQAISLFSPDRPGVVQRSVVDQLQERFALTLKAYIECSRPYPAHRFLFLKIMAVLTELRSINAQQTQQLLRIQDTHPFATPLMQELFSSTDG
Method in brief: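 Luminescent readout (One-Glo luciferase, 30 min room temperature) followed 24 hr compound treatment at 37 C of rPXR cells plated 2,000 per well and preincubated 5hr; qHTS format with compounds delivered in DMSO.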

[15] = biological target: Nuclear receptor subfamily 1 group I member 2 (Homo sapiens) (UniProt O75469); assay: CYP3A4 induction through human pregnane X receptor (PXR) by small molecules, qHTS assay (AID 1346984); further: nearly all actives have a fitted effect of over 40% in size
Method in brief: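 Quantitative HTS in DPX-2 cells, i.e. HepG2 transfected with PXR response element and CYP3A4-promoter luciferase. Compounds in DMSO incubated 24hr at 37C; then P450-Glo CYP3A4 substrate, 3uM final, 3hr; One-Glo luminescence.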

[16] = biological target: Nuclear receptor subfamily 1 group I member 2 (Homo sapiens) (UniProt O75469); assay: Human pregnane X receptor (PXR) activation by small molecules, qHTS assay (AID 1346985); further: nearly all actives have a fitted effect of over 40% in size
Method in brief: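 DPX-2 cells (HepG2 co-transfected with a PXR response element and a CYP3A4-promoter luciferase construct) were seeded at 2,000 per well, rested 5 hr at 37C, then exposed to DMSO-dissolved compounds for 24 hr. Activation was read as luciferase luminescence.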

Compound: c1ccc(CCCc2ccccn2)cc1
- outcome [1]: inactive
- Potency [2]: inactive
- outcome [3]: inactive
- outcome [4]: inactive
- outcome [5]: inactive
- Potency [6]: 34.4 µM (active)
- Potency [7]: 5.64 µM (active)
- Potency [8]: 35.6 µM (active)
- Potency [9]: 22.4 µM (active)
- Potency [10]: inactive
- Potency [11]: inactive

Compound: O=C1OC(=O)c2cc([N+](=O)[O-])ccc21
- outcome [1]: inactive
- Potency [2]: inactive
- outcome [3]: inactive
- outcome [4]: inactive
- outcome [5]: inactive
- Potency [6]: inactive
- Potency [12]: 35.5 µM (active)
- Potency [8]: inactive
- Potency [10]: inactive
- Potency [11]: inactive

Compound: CC/C=C\CCCCO
- outcome [1]: inactive
- outcome [3]: inactive
- Potency [13]: inactive
- outcome [4]: inactive
- outcome [5]: inactive
- Potency [6]: inactive
- Potency [12]: inactive
- Potency [7]: inactive
- Potency [9]: inactive
- Potency [10]: inactive
- Potency [11]: inactive

Compound: N#CCc1ccccc1[N+](=O)[O-]
- outcome [1]: inactive
- Potency [2]: inactive
- outcome [3]: inactive
- outcome [4]: inactive
- outcome [5]: inactive
- Potency [12]: 78.7 µM (active)
- Potency [9]: 31.3 µM (active)
- Potency [10]: inactive
- Potency [11]: inactive

Compound: COc1ccc(N=[N+]([O-])c2ccc(OC)cc2)cc1
- outcome [1]: inactive
- Potency [2]: inactive
- outcome [3]: inactive
- outcome [4]: inactive
- Potency [6]: 0.34 µM (active)
- Potency [7]: 19.8 µM (active)
- Potency [9]: 7.03 µM (active)
- Potency [10]: inactive
- Potency [11]: inactive

Compound: CC(=O)OC(C)(C)C
- outcome [1]: inactive
- Potency [2]: inactive
- outcome [3]: inactive
- outcome [4]: inactive
- outcome [5]: inactive
- Potency [8]: inactive
- Potency [9]: inactive
- Potency [10]: inactive
- Potency [11]: inactive

Compound: COCc1ccc(COC)cc1
- outcome [1]: inactive
- outcome [3]: inactive
- Potency [13]: inactive
- outcome [4]: inactive
- outcome [5]: inactive
- Potency [6]: inactive
- Potency [12]: inactive
- Potency [7]: inactive
- Potency [8]: inactive
- Potency [9]: inactive
- Potency [10]: inactive
- Potency [11]: inactive

Compound: CCCCCC[C@@H](CCC)C(=O)O
- outcome [1]: inactive
- Potency [2]: inactive
- outcome [3]: inactive
- outcome [4]: inactive
- outcome [5]: inactive
- Potency [6]: inactive
- Potency [12]: inactive
- Potency [7]: inactive
- Potency [8]: 34.7 µM (active)
- Potency [9]: inactive
- Potency [10]: inactive
- Potency [11]: inactive

Compound: CCCCCCCCCCCl
- outcome [1]: inactive
- outcome [3]: inactive
- Potency [13]: inactive
- outcome [4]: inactive
- outcome [5]: inactive
- Potency [6]: inactive
- Potency [12]: inactive
- Potency [7]: inactive
- Potency [8]: inactive
- Potency [9]: 32.2 µM (active)
- Potency [10]: inactive
- Potency [11]: inactive

Compound: C=CCOCC(O)CS(=O)(=O)O (stereo not drawn)
- outcome [1]: inactive
- Potency [2]: inactive
- outcome [3]: inactive
- outcome [4]: inactive
- Potency [6]: inactive
- Potency [12]: inactive
- Potency [7]: 80.8 µM (active)
- Potency [8]: inactive
- Potency [9]: inactive
- Potency [10]: inactive
- Potency [11]: inactive

Compound: CCCOc1ccccc1-c1nc2n[nH]nc2c(=O)[nH]1
- outcome [1]: inactive
- Potency [2]: inactive
- outcome [3]: inactive
- outcome [4]: inactive
- outcome [5]: inactive
- Potency [6]: inactive
- Potency [12]: inactive
- Potency [7]: inactive
- Potency [10]: inactive
- Potency [11]: inactive

Compound: C1C2OC2C2C1C1CC2C2OC12 (stereo not drawn)
- outcome [1]: inactive
- Potency [2]: inactive
- outcome [3]: inactive
- outcome [4]: inactive
- outcome [5]: inactive
- Potency [6]: inactive
- Potency [12]: inactive
- Potency [10]: inactive
- Potency [11]: inactive

Compound: O=S(=O)(c1cccc2cnccc12)N1CCCNCC1
- outcome [1]: inactive
- Potency [2]: 26.6 µM (active)
- outcome [3]: inactive
- outcome [4]: inactive
- outcome [5]: inactive
- Potency [7]: inactive
- Potency [9]: inactive
- Potency [10]: inactive

Compound: CC(C)(O)Cc1ccccc1
- outcome [1]: inactive
- Potency [2]: inactive
- outcome [3]: inactive
- outcome [4]: inactive
- outcome [5]: inactive
- Potency [12]: inactive
- Potency [8]: inactive
- Potency [9]: inactive
- Potency [10]: inactive
- Potency [11]: inactive

Compound: NS(=O)(=O)c1cc2c(cc1C(F)(F)F)NC(Cc1ccccc1)NS2(=O)=O (stereo not drawn)
- outcome [1]: inactive
- Potency [2]: inactive
- outcome [3]: inactive
- outcome [4]: inactive
- outcome [5]: inactive
- max activation [14]: -1.57%
- Potency [15]: inactive
- Potency [16]: inactive
- Potency [9]: inactive

Compound: CC(CCO)CCCC(C)(C)O (stereo not drawn)
- outcome [1]: inactive
- Potency [2]: inactive
- outcome [3]: inactive
- outcome [4]: inactive
- outcome [5]: inactive
- Potency [6]: inactive
- Potency [12]: inactive
- Potency [10]: inactive
- Potency [11]: inactive

Compound: CCN1CCCC(OC(=O)C(c2ccccc2)c2ccccc2)C1 (stereo not drawn)
- outcome [1]: inactive
- outcome [3]: inactive
- Potency [13]: inactive
- outcome [4]: inactive
- outcome [5]: inactive
- Potency [6]: inactive
- max activation [14]: 0.492%
- Potency [12]: 1.38 µM (active)
- Potency [8]: inactive
- Potency [9]: inactive
- Potency [10]: 3.38 µM (active)

Compound: C=C(C)C(=O)OCCCCCCCCCCCCCCCCCC
- activation [1]: -0.148% [at 11.8 µM]
- activity change, negative = cytotoxicity [2]: -1.38% [at 19 µM]
- caspase activation [3]: -1.69% [at 19 µM]
- caspase-3/7 activation [4]: 0.453% [at 19 µM]
- activity change, negative = cytotoxicity [5]: -0.0917% [at 19 µM]
- activation [6]: -0.119% [at 19 µM]
- activity change, negative = inhibition [12]: 2.34% [at 23.6 µM]
- Potency [9]: inactive
- activity change, negative = inhibition [10]: -0.193% [at 15.8 µM]
- activity change, negative = inhibition [11]: 2.34% [at 23.6 µM]

Compound: C[N+](C)(C)CC[N+]1(C)Cc2c(Cl)c(Cl)c(Cl)c(Cl)c2C1
- outcome [1]: inactive
- outcome [3]: inactive
- Potency [13]: inactive
- outcome [4]: inactive
- outcome [5]: inactive
- Potency [6]: inactive
- max activation [14]: -3.39%
- Potency [15]: inactive
- Potency [16]: inactive
- Potency [12]: 1.55 µM (active)
- Potency [7]: inactive
- Potency [8]: inactive
- Potency [9]: inactive
- Potency [10]: inactive
- Potency [11]: inactive

Compound: CC(C)=CCC/C(C)=C/C(=O)O
- outcome [1]: inactive
- Potency [2]: inactive
- outcome [3]: inactive
- outcome [4]: inactive
- Potency [6]: inactive
- Potency [12]: inactive
- Potency [7]: 39.9 µM (active)
- Potency [9]: inactive
- Potency [10]: inactive
- Potency [11]: inactive

Compound: CC(C)(C)C(=O)/C=C/c1ccc(Cl)cc1
- outcome [1]: inactive
- outcome [3]: inactive
- Potency [13]: inactive
- outcome [4]: inactive
- outcome [5]: inactive
- Potency [6]: 54.5 µM (active)
- Potency [12]: inactive
- Potency [7]: 7.96 µM (active)
- Potency [8]: 63.3 µM (active)
- Potency [9]: 22.4 µM (active)
- Potency [11]: inactive
